SKKanGAS inh: blocks kanamycin growth of S. pyogenes SKKanGAS strain. 300,000 tested, 1.3% active. inhibition, % at 7.5 µM. BacTiter-Glo, 6 h;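 active = mean replicate score, as percent of positive control median, at least 50; inconclusive = mean below 50 but one replicate at or above 50; inactive = mean and every replicate below 50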;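 note: strain carries kanamycin resistance gene driven by streptokinase promoter and grows in 40 µg/ml kanamycin; loss of luminescence reflects streptokinase promoter inhibition or plain growth inhibition; 0% = median of DMSO wells and 100% = positive control at its reference dose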
Calb FLC: affects C. albicans growth with fluconazole | C. albicans CaCi-2 (fluconazole-resistant clinical isolate) + fluconazole, Alamar Blue growth, 48 h | AID 1979 | 300,000 tested, 0.57% active | growth inhibition, % (concentration not given with the values);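 active = growth inhibition above about 58% in most replicates, limit read from the data, passing the limit was not always enough; inconclusive = exactly half the replicates above a set limit; inactive = most replicates below a set limit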;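 note: all wells also contain fluconazole at 8 µg/ml as a sub-toxic cotreatment; 0% = median of DMSO wells and 100% = median of geldanamycin control wells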
CSC inhib: cancer stem cell inhibition; inhibition, % at 7.5 µM; 300,000 tested, 1.1% active; cancer stem cell-like cells viability, luminescence; in the data active = inhibition above about 75%; inconclusive = no clear call, values can overlap the other calls; tested in HMLE shEcad cells
MPTP block: inhibitors of mitochondrial permeability transition pore; 360,000 tested, 1.4% active; isolated mouse mitochondria, Ca2+ swelling absorbance, 30 min; inhibition, % at 10 µM;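 active = inhibition of 50% or more, scaled per plate between neutral and stimulator controls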;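 note: 0% = DMSO wells given calcium and 100% = 1 mM EGTA wells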
Mdm2-MdmX inh: inhibitors of human Mdm2/MdmX interaction; O15151+Q00987; SaOS-2 split-luciferase Mdm2/MdmX complementation, luminescence; inhibition, % at 8 µM; 330,000 tested, 3% active; AID 485346;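 active = inhibition of at least 50% at 8 µM in the primary screen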
Target sequence (O15151 whole entry, looked up): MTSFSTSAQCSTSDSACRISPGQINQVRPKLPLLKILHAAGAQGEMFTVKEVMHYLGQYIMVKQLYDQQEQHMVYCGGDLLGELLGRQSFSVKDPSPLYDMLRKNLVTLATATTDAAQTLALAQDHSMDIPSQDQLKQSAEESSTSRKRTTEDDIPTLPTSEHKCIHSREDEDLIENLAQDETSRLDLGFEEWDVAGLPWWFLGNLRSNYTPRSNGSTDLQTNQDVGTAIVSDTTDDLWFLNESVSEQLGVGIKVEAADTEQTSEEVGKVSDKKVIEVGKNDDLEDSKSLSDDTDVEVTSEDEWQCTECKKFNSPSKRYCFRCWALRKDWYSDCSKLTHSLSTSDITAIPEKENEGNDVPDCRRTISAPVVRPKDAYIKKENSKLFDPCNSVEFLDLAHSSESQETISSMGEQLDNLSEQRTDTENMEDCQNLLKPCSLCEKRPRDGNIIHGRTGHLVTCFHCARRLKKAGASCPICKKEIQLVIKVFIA
Target sequence (Q00987 whole entry, looked up): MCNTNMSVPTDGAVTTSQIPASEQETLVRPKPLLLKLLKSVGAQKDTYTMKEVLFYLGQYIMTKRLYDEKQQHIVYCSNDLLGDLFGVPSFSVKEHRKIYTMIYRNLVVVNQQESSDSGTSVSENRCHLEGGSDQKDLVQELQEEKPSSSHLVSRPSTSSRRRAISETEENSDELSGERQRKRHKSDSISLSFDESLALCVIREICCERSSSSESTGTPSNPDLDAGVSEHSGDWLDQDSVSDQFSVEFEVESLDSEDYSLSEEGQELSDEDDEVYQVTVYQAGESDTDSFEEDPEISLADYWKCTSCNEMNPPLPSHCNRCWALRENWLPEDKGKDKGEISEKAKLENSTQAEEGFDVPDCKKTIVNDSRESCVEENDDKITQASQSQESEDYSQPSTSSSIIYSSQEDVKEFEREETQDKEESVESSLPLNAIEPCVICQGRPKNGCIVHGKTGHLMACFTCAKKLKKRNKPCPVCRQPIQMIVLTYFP
Beta apoptosis: beta cell apoptosis inhibition | INS-1E cytokine-induced death, ATP luminescence, 48 h; percent of positive-control rescue, neutral wells zero | protection from apoptosis, % (concentration not given with the values) | 300,000 tested, 0.8% active | AID 435005;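 active = Every replicate reaches about 75%, or at least half do and their mean reaches it too, limit read from the data; inconclusive = At least half of replicates reach the limit but their mean does not; inactive = Under half of replicates reach the limit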;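 note: 0% = cytokine-treated negative control wells and 100% = positive control rescue; higher means more ATP so stronger rescue from cytokine killing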
The depositor's hits bear a star; ? = inconclusive; nt = not tested or not shown. Hits are enriched below; roughly 5.4% of the tested compounds scored in any of these assays.

SMILES | SKKanGAS inh | Calb FLC | CSC inhib | MPTP block | Mdm2-MdmX inh | Beta apoptosis
O=C(c1ccc(-c2ccc(Cl)cc2)o1)N1CCN(c2ccc([N+](=O)[O-])cc2Cl)CC1 | 7.2 | -3.9 | 43.0 | 43.7 | 2.6 | 113.3*
O=C(Cc1ccc(Cl)cc1)Nc1cccc(S(=O)(=O)N2CCCCC2)c1 | nt | nt | -9.8 | 4.3 | 19.1 | -6.8
COc1ccc(/C=C2\C(=O)c3ccccc3OC2c2ccccc2)cc1 (configuration not stated) | 13.9 | -14.7 | 82.0* | 0.7 | 37.5 | 25.4
O=C(O)c1ccccc1N=Cc1c(O)n(-c2nccs2)c(=O)c2ccccc12 | -10.0 | -6.3 | 0.3 | -0.5 | 16.3 | 0.6
O=C(c1ccco1)c1cn[nH]c1-c1ccc(Cl)cc1O | -6.8 | 9.0 | 13.9 | 0.2 | 20.9 | -0.6
CC1CCN(c2cc(N3CCC(C)CC3)c([N+](=O)[O-])cc2/C=C(\C#N)c2nn(-c3ccccc3)c(N)c2C#N)CC1 | 8.2 | -4.4 | 8.8 | 4.4 | 14.7 | -2.4
Cc1occc1C(=O)N/N=C/c1ccc2c(c1)OCO2 | 34.3 | -23.1 | 48.9 | 2.5 | -71.3 | 76.1*
Cc1cc(C(=O)COC(=O)c2ccccc2NCCO)c(C)n1CC1CCCO1 (configuration not stated) | 19.3 | -4.5 | 16.8 | 0.0 | 4.7 | -4.6
O=C(Nc1nc(-c2cccs2)cs1)c1ccc([N+](=O)[O-])o1 | nt | nt | 90.2* | 4.7 | 34.8 | -11.0
C/C(=N\NS(=O)(=O)c1ccc(C(C)(C)C)cc1)c1ccccc1 | -2.7 | 17.7 | -7.7 | 1.1 | 0.1 | -3.3
CCOc1ccc(-c2c(C#N)c(N)nc3sc(C(=O)c4ccccc4)c(N)c23)cc1 | 4.4 | 0.3 | -1.1 | 5.2 | 8.9 | -0.5
COc1ccc(CNc2ncnc3c2[nH]c2cc(OC)c(OC)cc23)cc1 | -3.6 | -9.8 | 5.6 | 14.3 | 20.7 | -2.1
CCOC(=O)c1sc2ncnc(N3CCN(c4ccc(OC)cc4)CC3)c2c1C | 69.3* | -2.3 | 24.7 | 3.2 | -1.7 | 2.3
CCc1ccc(CNC(=O)C2CCCN(c3nnc(C)c4c(C)n(-c5ccccc5)nc34)C2)cc1 (configuration not stated) | 13.7 | ? | 4.6 | -3.5 | 43.9 | 33.8
CCCCNC1=CC(=O)C(=O)c2ccccc21 | 1.3 | ? | 7.7 | 2.5 | -11.1 | 99.1*
C/C(=N\Nc1nc2ccccc2s1)c1ccc(Br)s1 | 91.6* | -73.5 | 83.6* | 10.6 | 10.0 | 90.4*
CCCn1c(CC)nc([N+](=O)[O-])c1Sc1ccc(F)cc1 | -3.3 | 112.6* | 0.9 | 3.5 | 17.1 | -8.6
Cc1ccc(C)c(S(=O)(=O)Nc2ccc(C(=O)NCCCN3CCCC3=O)cc2)c1 | -5.4 | -1.8 | -9.1 | -0.5 | 19.6 | -1.1
Cc1cc(C(=O)Nc2cccc(S(=O)(=O)N3CCOCC3)c2)c2ccccc2n1 | nt | nt | 21.7 | 0.2 | 1.4 | 7.0
CC(=O)Nc1ccc(C2=CC(=O)C[C@H](c3ccc4c(c3)OCO4)C2)cc1 | nt | nt | 12.9 | -1.6 | -4.3 | 91.4*
COc1ccc(NC(=S)N(Cc2ccc(C)cc2)Cc2ccccn2)cc1 | 16.9 | -4.7 | -21.0 | -0.8 | -17.6 | 0.2
COc1ccc(C(=O)NC(=S)NNC(=O)c2cccc(C)c2)cc1 | 113.0* | -1.9 | 24.1 | nt | -5.6 | -4.2
O=C(NNS(=O)(=O)c1ccccc1)c1cccnc1 | -15.5 | -1.7 | -6.5 | 0.6 | 14.0 | -6.9
CCn1c(=O)c(C(=O)NCc2ccccc2OC)c(O)c2ccccc21 | 1.2 | -4.9 | 75.6* | 1.2 | -23.1 | -3.7
Oc1c(CN2CCN(c3ccccc3)CC2)cc(Br)c2cccnc12 | 90.5* | 101.6* | 113.9* | -0.5 | nt | 98.0*
SMILES | SKKanGAS inh | Calb FLC | CSC inhib | MPTP block | Mdm2-MdmX inh | Beta apoptosis
COc1ccccc1N1CCN(C(=O)Nc2ccc(F)c(Cl)c2)CC1 | 10.6 | 1.4 | -5.0 | 3.9 | -0.6 | 2.7
CC(C)(C)OC(=O)NCCCCC1=CC2=CC(=O)C(C)(OC(=O)c3cnc4ccccc4n3)C(=O)C2=CO1 (configuration not stated) | 5.5 | -3.9 | 4.1 | nt | -6.3 | -2.0
Cc1ccc2c(CN(C)Cc3ccc(Cl)cc3Cl)cc(=O)oc2c1 | 52.7* | -6.4 | -3.0 | 0.5 | -0.7 | 1.3
Cn1cccc1C(=O)OCC(=O)c1c[nH]c2ccccc12 | nt | nt | -14.2 | 1.9 | -132.0 | -12.2
Cc1cn(-c2cc(C(=O)Nc3ccc(C)c(NC(=O)C(=O)c4c[nH]c5ccccc45)c3)cc(C(F)(F)F)c2)cn1 | 68.2* | 3.3 | 130.7* | 1.9 | 46.0 | 16.5
CCOc1ccccc1NC(=O)c1ccc([N+](=O)[O-])cc1 | -7.0 | 3.9 | -14.0 | nt | 6.9 | -1.2

High-throughput results (PubChem)
